# Measurements taken from PubChem BioAssay (NCI).
# This is part of a sample that, as a whole, favours compounds with a hit. Of some 83,000 tested, about 20% had one in any assay.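 Interpretation: 100, growth as untreated; towards 0, rising growth inhibition; 0, no net growth; 0 to -100, cell death. Compounds scoring below 10 were considered active.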 A number with no mark means an inactive call. The source made the active and inactive calls.
# Test system: NCI-H23 lung
# Assay: NCI-60 one-dose screen, 48 h (100 = growth as untreated, 0 = no growth, -100 = all killed)
# Conditions: 10 µM
row,SMILES,growth
1,COCCOC(=O)NC(=O)Nc1ccc(C(=O)c2ccc(Cl)cc2)cc1,36.2%
2,Cc1cnc(C=O)c2cccc([N+](=O)[O-])c12,98.7%
3,COc1ccc(-c2nc(SCC(=O)c3ccc(Br)cc3)[nH]c(=O)c2C#N)cc1,106%
4,COc1cccc2c1C(=O)c1c(O)c3c(c(O)c1C2=O)C[C@@](O)(C(=O)COC(=O)c1ccccc1)C[C@@H]3OC1CC(N)C(O)C(C)O1 (stereo partly drawn),-65.6% (active)
5,Fc1ccc2[nH]c3c(NCCCN4CCOCC4)ncnc3c2c1,83.2%
6,CC(C)c1[nH]nc2c(NCc3ccc(-c4ccccn4)cc3)nc(SCCN)nc12,-34.8% (active)
7,COc1ccc(NC(=O)CCn2cnc3c(cc(-c4ccccc4)n3-c3ccccc3)c2=O)cc1,85.8%
8,CNC(=O)c1cc(Oc2ccc(NC(=O)Nc3ccc(Cl)c(OC4CCCCC4)c3)c(F)c2)ccn1,21.4%
9,CCCCCCCCCCCCCCCCn1cc[n+](C)c1,-51.9% (active)
10,O=C1/C(=C/c2cccs2)CCC/C1=C\c1cccs1,81.5%
11,COC(=O)C1(C(=O)OC)C2C(=O)C3C(C21)C3(C(=O)OC(C)(C)C)C(=O)OC(C)(C)C (stereo not drawn),107%
12,COc1ccc(Cn2cc3c(c2-c2ccccc2)CC(C)(C)c2cnoc2-3)cc1,34.4%
13,CC(C)C[C@H](NC(=O)Cn1ccc2ccccc2c1=O)B(O)O,74.5%
14,Cc1cc(Nc2cccc(F)c2)nc(NCc2ccccc2)n1,-2.43% (active)
15,O=C(/C=C/c1ccc(Cl)cc1)c1ccc(Br)cc1,94.6%
16,Cc1cc2cc3c(=O)[nH]c(=O)cc-3n(CC(O)C(O)C(O)CO)c2cc1C (stereo not drawn),106%
17,N#Cc1cnc2ccc(NCc3cnc[nH]3)cc2c1Nc1ccc(F)c(Cl)c1,78.8%
18,Cn1c(=O)c2[nH]c(C(O)c3ccc(Cl)cc3)nc2n(C)c1=O (stereo not drawn),98.8%
19,Cc1ccc(S(=O)(=O)Nc2cccc3[nH]c(C(F)(F)F)nc23)cc1,39.5%

row,SMILES,growth
1,CCCCCCCOc1cccc(/C=C2/C(=O)N=C3SCCCN32)c1,70.7%
2,Cc1ccc(C)c(S(=O)(=O)NC2c3ccccc3Oc3ccccc32)c1,98%
3,Nc1nc2c(nnn2C2CC(O)C(CO)O2)c(=O)[nH]1 (stereo not drawn),45%
4,Cc1nc2cc(-n3c(-c4ccc(F)cc4)nc4ccccc4c3=O)ccc2n1Cc1ccccc1,42.1%
5,CCN(CCCNC(=O)Cc1cc(=O)oc2cc(N(C)C)ccc12)CCNc1ccnc2cc(Cl)ccc12,94.9%
6,COc1cc(-c2nc3ccccc3[nH]2)ccc1OCC(=O)N=Nc1c(O)[nH]c2ccccc12,90%
7,O=C(OCc1ncc(-c2ccc(C(F)(F)F)cc2)c(NC2CCCCCC2)n1)c1c(F)c(F)c(F)c(F)c1F,63.1%
8,COc1cc(C2=Nc3c/c(=C\c4c(O)[nH]c5ccc(Cl)cc45)ccc3=N2)cc(OC)c1OC,2.68% (active)
9,COc1ccc(OC)c([N+](=O)[O-])c1C=O,107%
10,COc1ccc(-c2nnc(COc3ccc(NC(=O)Nc4cccc(C(F)(F)F)c4)cc3F)o2)cc1,56.6%
11,COc1ccc(C(=O)n2nc(CC(=O)NCc3ccccc3)nc2N)cc1,108%
12,NC1CCC(Nc2nc(NCc3ccc(-c4ccccc4O)nc3)c3ncn(C4CCCC4)c3n2)CC1 (stereo not drawn),-50.2% (active)
13,COc1ccc(CSc2nc3cc(OC)c(OC)cc3c(=O)n2-c2ccc(OC)cc2OC)cc1,78.3%
14,CCCCCCN=C(N)CCCCCCCCCCC(N)=NCCCCCC,27.8%
15,O=C(COCc1c(-c2ccccc2)no[n+]1[O-])Nc1nc(-c2ccc(Cl)cc2)cs1,93.6%
16,O=[N+]([O-])c1ccc2c(c1)Cc1cc(I)ccc1-2,99.4%
17,CN(C)CCCN(Cc1ccccc1O)C(=S)Nc1ccc(Cl)cc1,108%
18,CS(=O)(=O)Nc1ccc(Nc2c3ccccc3nc3cc(Cl)ccc23)cc1,42.7%
19,COc1ccc(/C=C2\CCC3C(CCCC34OCCO4)C2=O)cc1 (stereo not drawn),94.2%
